Assay results taken from ChEMBL document CHEMBL4513216, “Probing the Open Global Health Chemical Diversity Library for Multistage-Active Starting Points for Next-Generation Antimalarials” (ACS Infect Dis, 2020).
Among all 69,000 compounds or so, about 8,600 (12%) showed an effect of 50% or more. Many of the other results were omitted from the sample, so strong results are more common in it than they were.

What follows are compounds tested on Plasmodium berghei (assay: Screen against P. berghei liver stage (PbLuc), transformed with Luciferase, at 10uM). Conditions: tested at 10 uM.
Type: functional, HepG2

How did the INHIBITION turn out when `CCc1c(C)nc2n(c1=O)CC(C(=O)NCc1cccs1)CS2` (centres undefined) was run?
The INHIBITION was 35.8%.

`COCc1cnc2n1CCN(C(=O)c1cn(C)c3ccccc13)C2C` (centres undefined) was tested. Which INHIBITION did it give?
Its INHIBITION is 16.8%.

`CC(C)Cc1noc(C2CCCCN2C(=O)CCc2cnn(C)c2)n1` (centres undefined) was tested. Which INHIBITION did it give?
Its INHIBITION is 32.2%.

With `Cc1cc(NC2CCN(c3ccc(F)cc3)CC2)n2nc(C)cc2n1` as the compound, how does the INHIBITION read?
The INHIBITION was 8.07%.

How did the INHIBITION turn out when `CC=C(C)C(=O)NS(=O)(=O)c1ccc(C(F)(F)F)cn1` was run?
The INHIBITION was 13.8%.

Which INHIBITION does the source give for `Cc1c(C(N)=O)sc2nc(C(F)(F)F)ccc12` here?
Its INHIBITION is 54.5%.

With `Cc1nc2c(c(=O)[nH]1)CN(C(=O)CCC1CCCN(C)C1)C2` (centres undefined) as the compound, how does the INHIBITION read?
The INHIBITION was 48.2%.

Which INHIBITION does the source give for `Cc1ccc(CN2CCn3cc(CNC(=O)c4cnn(C)c4)nc3C2)s1` here?
Its INHIBITION is 16.8%.

How did the INHIBITION turn out when `CCN(Cc1noc(C2CCC2)n1)C(=O)c1cnc2ccccc2c1` was run?
The INHIBITION was 7.44%.

How did the INHIBITION turn out when `Cn1ncc2c(N3CCCC(C)(O)C3)nc(-c3cccnc3)nc21` (centres undefined) was run?
The INHIBITION was 23.5%.

For `Cc1ccc(Cc2cnc(C3CCNCC3)cn2)cc1`, which INHIBITION is on record?
Its INHIBITION is 13.5%.

For `Cc1cccc(NS(=O)(=O)c2cc3c(c(C(=O)O)c2)OCCO3)c1`, which INHIBITION is on record?
The INHIBITION was 7.27%.

Which INHIBITION does the source give for `CNC(=O)c1ccc(C(=O)N2CCCC(n3ccnc3)C2)cn1` (centres undefined) here?
The INHIBITION was 18.2%.

With `NCC1CCN(c2cnn(CCCn3cccn3)c(=O)c2)CC1` as the compound, how does the INHIBITION read?
The INHIBITION was 61%.

For `CCCc1noc(CNC2CCCN(Cc3noc(C4CC4)n3)C2)n1` (centres undefined), which INHIBITION is on record?
Its INHIBITION is -37.7%.

`Cc1cc(-c2nn(C)c(Cl)c2CN2CCCCC(N)C2)no1` (centres undefined) was tested. Which INHIBITION did it give?
The INHIBITION was 48.5%.

With `CCCn1nnnc1COc1cc(OC)ccc1C(=O)OC` as the compound, how does the INHIBITION read?
Its INHIBITION is 18.4%.

How did the INHIBITION turn out when `CCn1c(O)c(C(C)=O)c2cc(C)ccc21` was run?
Its INHIBITION is 33.4%.

`NC(=O)c1c(NC(=O)CCCC(=O)O)sc2c1CCc1ccccc1-2` was tested. Which INHIBITION did it give?
The INHIBITION was 33%.

`O=C(NCCC1CN(Cc2c[nH]cn2)CCO1)Nc1ccccc1` (centres undefined) was tested. Which INHIBITION did it give?
Its INHIBITION is 1.79%.

How did the INHIBITION turn out when `CCn1ncc2c1C(COC)CN(c1ncc(F)cn1)C2` (centres undefined) was run?
The INHIBITION was -7.24%.

`O=C(c1ccncc1)N1CCC2(CC1)CCN(Cc1ccccn1)C2=O` was tested. Which INHIBITION did it give?
Its INHIBITION is 14.6%.

For `CNc1nc(C2CCCN2)nc2c1CCN(S(=O)(=O)C1CCCCC1)C2` (centres undefined), which INHIBITION is on record?
Its INHIBITION is -44.8%.

How did the INHIBITION turn out when `Cc1ccccc1OCCN(C)Cc1noc(CC(C)C)n1` was run?
Its INHIBITION is 33.7%.

With `CCN1CCC2(COCc3cnc(-c4cccnc4)nc32)C1` (centres undefined) as the compound, how does the INHIBITION read?
Its INHIBITION is 28.4%.

For `Cc1nc2c(c(=O)n1C)CCN(C(=O)CCc1ccccc1O)CC2`, which INHIBITION is on record?
Its INHIBITION is 14.3%.

How did the INHIBITION turn out when `CC(C)[C@H](N)c1nnc(SCC(=O)Nc2ccc(Br)cc2)o1` was run?
The INHIBITION was 25.3%.

With `CC(C)n1cc(CN2CCCN(C(=O)C3CCOC3)CC2)cn1` (centres undefined) as the compound, how does the INHIBITION read?
Its INHIBITION is -29.1%.

`N#CC1(NC(=O)c2ccc(F)cc2OC(F)F)CCOCC1` was tested. Which INHIBITION did it give?
The INHIBITION was 8.12%.

How did the INHIBITION turn out when `O=C1CCCCCN1CCc1nc(-c2cccnn2)no1` was run?
The INHIBITION was 9.04%.

For `CN1CC[C@]2(CN(C(=O)[C@H]3CCCO3)C[C@H]2c2ccccc2)C1=O`, which INHIBITION is on record?
The INHIBITION was 4.02%.

How did the INHIBITION turn out when `COCC(=O)N1CCC2(CC1)C(=O)N(Cc1cccnc1)CCN2C` was run?
The INHIBITION was 43.2%.

With `CN(C)C(=O)c1cc2ncc(C(=O)NC3CC3)cc2n1C` as the compound, how does the INHIBITION read?
Its INHIBITION is 2.59%.

With `CCOC(=O)[C@H]1CNC[C@@H]1C(=O)OCC` as the compound, how does the INHIBITION read?
Its INHIBITION is 0.868%.

Which INHIBITION does the source give for `CNc1nc2c(s1)C(c1c(F)cccc1Cl)CC(=O)N2` (centres undefined) here?
The INHIBITION was 3.95%.

`CN(C)C(=O)C1OC2(CCN(C(=O)c3ccoc3)CC2)c2ccccc21` (centres undefined) was tested. Which INHIBITION did it give?
Its INHIBITION is 22.2%.

For `CC(C)Oc1ccc(C(=O)N2CC[C@H](O)[C@@H](n3ccnc3)CC2)cc1`, which INHIBITION is on record?
Its INHIBITION is 26.3%.

Which INHIBITION does the source give for `CC(=O)Nc1nc(-c2ccc(F)cc2)c[nH]1` here?
Its INHIBITION is 63.6%.

Which INHIBITION does the source give for `CCOCCN1CCc2cncnc2C1` here?
The INHIBITION was 53.3%.

`Cn1nc(CN2CCOCC2)c2c1CN(Cc1ccsc1)C2` was tested. Which INHIBITION did it give?
The INHIBITION was 8.03%.

`O=C(c1cnccn1)N1C[C@@H]2[C@@H](C1)OCC(=O)N2CC1CCCC1` was tested. Which INHIBITION did it give?
Its INHIBITION is 91.9%.

`CC(Cn1ccnc1)NC(=O)Nc1ccccn1` (centres undefined) was tested. Which INHIBITION did it give?
The INHIBITION was 29.95%.

For `CCN(C(=O)Nc1cccnc1OC)C1CC1`, which INHIBITION is on record?
Its INHIBITION is 53.5%.

With `Cc1nc(C)n(CC2CN(CCOc3ccccc3F)CCO2)n1` (centres undefined) as the compound, how does the INHIBITION read?
The INHIBITION was 53.8%.

`Cc1cc(O)cc(=O)n1CCCC(=O)Nc1n[nH]c2ccccc12` was tested. Which INHIBITION did it give?
Its INHIBITION is 9.96%.

`O=C1NCC(C(=O)Nc2ncc(Cc3ccc(F)cc3)s2)N1` (centres undefined) was tested. Which INHIBITION did it give?
Its INHIBITION is 26.5%.

With `CN(C)C(=O)C1(c2cnccn2)CCCN1C(=O)Cc1ccccc1` (centres undefined) as the compound, how does the INHIBITION read?
Its INHIBITION is 28.475%.

`O=C1CSC(c2ccc(O)cc2)c2c(n(C3CCOCC3)[nH]c2=O)N1` (centres undefined) was tested. Which INHIBITION did it give?
Its INHIBITION is 60.1%.

For `Cc1nc(-n2nc(C3CC3)cc2NC(=O)C(C)C)[nH]c(=O)c1C`, which INHIBITION is on record?
Its INHIBITION is 93.2%.

How did the INHIBITION turn out when `COC1COC2(CCN(C(=O)c3cscn3)CC2)C1` (centres undefined) was run?
The INHIBITION was 53.9%.

Which INHIBITION does the source give for `Cc1nc(C)n(Cc2cccc(NC(=O)NC(C)(CO)C3CC3)c2)n1` (centres undefined) here?
The INHIBITION was 47.4%.

`Cc1nc[nH]c1-c1nccn1CCN(C)S(C)(=O)=O` was tested. Which INHIBITION did it give?
Its INHIBITION is 8.86%.

Which INHIBITION does the source give for `Cc1cccc(CN2CCS(=O)(=O)[C@@H]3CCN(C(=O)C4CC4)CC[C@@H]32)n1` here?
Its INHIBITION is 34.9%.

For `N#Cc1cccc(N2CCC(CO)(CCOc3ccccc3)CC2)n1`, which INHIBITION is on record?
Its INHIBITION is 17.4%.

How did the INHIBITION turn out when `O=C(CN1CCc2cncnc2C1)NC(c1ccccc1)C1CC1` (centres undefined) was run?
The INHIBITION was 24.4%.

Which INHIBITION does the source give for `Cc1ccc(CNC(=O)c2cc(Cn3ccnc3C(C)C)[nH]n2)o1` here?
Its INHIBITION is 63%.

`CNCC[C@H]1CC(C)(C)Oc2ccc(OCC3CC3)cc21` was tested. Which INHIBITION did it give?
The INHIBITION was 42.6%.

`Cc1cccc(CN2C[C@@H]3CN(Cc4ccoc4)CCO[C@@H]3C2)n1` was tested. Which INHIBITION did it give?
The INHIBITION was 23.3%.

`CCOCC(=O)NCC(Cc1cccc(F)c1)n1cccc1` (centres undefined) was tested. Which INHIBITION did it give?
Its INHIBITION is 47.2%.

With `COc1ccc2nnc(CCCC(=O)NCc3ccccc3F)n2n1` as the compound, how does the INHIBITION read?
Its INHIBITION is -6.09%.

`CC1CCN(CCNC(=O)c2scnc2Cl)CC1` was tested. Which INHIBITION did it give?
The INHIBITION was 40.2%.

With `COCC(=O)N1CCN(CCn2cccn2)c2nc(C)ccc2C1` as the compound, how does the INHIBITION read?
Its INHIBITION is 21.4%.

How did the INHIBITION turn out when `NCC1Cn2nnc(-c3cccc(F)c3)c2CO1` (centres undefined) was run?
The INHIBITION was 6.8%.

For `C[C@@H]1CN(C(=O)C2(Cn3cccn3)CC2)C[C@@]1(O)C1CCC1`, which INHIBITION is on record?
Its INHIBITION is 9.845%.

With `COc1ccc2c(=O)n(CC3CC3)ccc2c1OC` as the compound, how does the INHIBITION read?
Its INHIBITION is 6.28%.

For `COc1ccccc1CN1CCCCC1c1n[nH]cc1-c1cc(C)no1` (centres undefined), which INHIBITION is on record?
Its INHIBITION is 24.8%.

`O=S(=O)(N[C@H]1CC[C@H]1NC1Cc2ccccc2C1)c1cccnc1` was tested. Which INHIBITION did it give?
The INHIBITION was 68.3%.

`Cc1ccc(CN2CCN(c3ccc(F)cn3)CC2=O)cc1C` was tested. Which INHIBITION did it give?
Its INHIBITION is 11.2%.

Which INHIBITION does the source give for `Cc1cccc(CN2C[C@@H]3C[C@H](C(=O)NCc4cccnc4)[C@H](C2)O3)c1` here?
Its INHIBITION is 21.6%.
